Laboratory results from PubChem BioAssay.
Active and inactive are the calls of the source.

What was measured:
[1] = target: Albumin (Bos taurus) (UniProt P02769); assay: compounds binding labelled BSA control protein – biochemical, small-molecule microarray, Alexa647 label, 635/667 nm fluorescence, artefact control for SMM control protein annotation, profiling panel (AID 1118); conditions: BSA-A647 binding, fluorescence 635 nm, higher = more signal;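 also: score merges 667 nm emission intensity and signal-to-noise per printed compound spot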
[2] = probe aXIP binding to arrayed compounds – biochemical, NeuroSMM set, 635/667 nm fluorescence, primary screen (AID 1119); conditions: small-molecule microarray, higher = more signal, called active from +8 up or from −8 down;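 also: probe is the protein aXip251-270 applied at 1 µg/mL to compound-printed slides; binding of probe to printed compounds measured as 667 nm fluorescence plus signal to noise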
[3] = probe aNOTCH3 binding on compound microarray – biochemical, small-molecule microarray, 635/667 nm fluorescence, primary screen (AID 1120); conditions: higher = more signal;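 also: probe is a biotin-tagged antibody raised against NOTCH3 rather than NOTCH3 protein; score merges spot fluorescence near 667 nm with spot signal to noise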
[4] = probe aNOTCH2 binding on compound microarray – biochemical, small-molecule microarray, 635/667 nm fluorescence, primary screen (AID 1121); conditions: higher = more signal;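 also: score merges feature fluorescence read at 667 nm with its signal to noise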
[5] = target: Carbonic anhydrase 2 (Homo sapiens) (UniProt P00918); assay: compounds binding carbonic anhydrase 2 – biochemical, small-molecule microarray, Alexa647-labelled CAII, profiling panel (AID 1122); conditions: CAII-A647 binding fluorescence, higher = more signal
[6] = COS7 lysate on small-molecule microarray, probe aHis, 635 nm (AID 1123); conditions: COS7 cell lysate, fluorescence, higher = more signal;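 also: z-score combines 667nm fluorescence intensity with signal-to-noise per printed compound spot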
[7] = probe aLAP1 signal on lysate-treated microarray – cell lysate, small-molecule microarray, COS7 lysate, primary screen (AID 1124); conditions: probe aLAP1, fluorescence, higher = more signal;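 also: lysate comes from COS7 cells expressing LAP1 and is applied at 0.3 µg/mL; score merges spot fluorescence near 667 nm with signal-to-noise over triplicate slides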
[8] = tested on: Sam68 (KHDRBS1); assay: compounds binding KHDRBS1 protein – biochemical, small-molecule microarray, 635 nm fluorescence, primary screen (AID 1125); conditions: higher = more signal;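 also: score merges 667 nm channel intensity with signal to noise over triplicate slides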
[9] = tested on: Chordin-like protein 2 (CHRDL2); assay: compounds binding chordin-like 2 – biochemical, small-molecule microarray, 635 nm fluorescence, primary screen (AID 1126); conditions: fluorescence 635 nm, higher = more signal;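 also: printed compound slides probed with Chrdl2 protein at 4 µg/mL for 1 h at 4 C; score merges 667 nm emission intensity with signal to noise over three replicate slides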
[10] = target: Concanavalin-A (Canavalia ensiformis) (UniProt P02866); assay: compounds binding concanavalin A lectin – biochemical, small-molecule microarray, Alexa647 label, 635 nm, artefact control for SMM control protein annotation, primary screen (AID 1127); conditions: ConA-A647 binding fluorescence, higher = more signal;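 also: z combines 667 nm emission intensity with signal-to-noise across three replicate slides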
[11] = compounds binding Alexa647 anti-His antibody – biochemical, small-molecule microarray, 635 nm fluorescence, artefact control for SMM control protein annotation, primary screen (AID 1128); conditions: higher = more signal;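 also: score merges feature fluorescence with signal-to-noise for each printed compound spot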
[12] = tested on: Human papillomavirus type 1a E7 protein (residues 1-88); assay: HPV1a E7 small-molecule binders, primary screen, biochemical, small-molecule microarray, residues 1-88, 635 nm (AID 1129); conditions: small-molecule microarray binding, fluorescence 635 nm; higher = more signal
[13] = target: Focal adhesion kinase 1 (Homo sapiens) (UniProt Q05397); assay: PTK2 protein binding on printed compound slides – biochemical, small-molecule microarray, 635/667 nm fluorescence, BSA, DTT, primary screen (AID 1130); conditions: 635 nm fluorescence, higher = more signal;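 also: composite of spot emission at 667 nm and signal to noise over triplicate slides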
[14] = tested on: Fibrinogen (Alexa647-labelled); assay: Alexa647-fibrinogen binding to printed small molecules – biochemical, small-molecule microarray, 635/667 nm fluorescence, artefact control for SMM control-protein annotation, profiling panel (AID 1131); conditions: fibrinogen-A647 binding fluorescence, higher = more signal;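 also: z-score merges 667 nm fluorescence with per-spot signal-to-noise over triplicate slides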
[15] = target: Follistatin (Homo sapiens) (UniProt P19883); assay: FST protein binding to printed compounds – biochemical, small-molecule microarray, 635/667 nm fluorescence, primary screen (AID 1132); conditions: 635 nm fluorescence, higher = more signal
[16] = target: Fibroblast growth factor 2 (Homo sapiens) (UniProt P09038); assay: basic fibroblast growth factor binding to printed compounds – biochemical, small-molecule microarray, 635/667 nm fluorescence, primary screen (AID 1133); conditions: FGF2, fluorescence 635/667, higher = more signal
[17] = JC-1 mitochondrial potential readout, lung cancer cells – cell-based, A549, JC-1 fluorescence, basal, 24 h, 100 nL, profiling panel (AID 1138); conditions: higher = more signal;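 also: A549 lung adenocarcinoma cells under basal conditions with no added stimulus; test concentration not given here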
[18] = tested on: Lefty1; assay: Lefty1 protein binding to printed compounds – biochemical, small-molecule microarray, 635/667 nm fluorescence, primary screen (AID 1139); conditions: fluorescence 635/667, higher = more signal
[19] = tested on: wheat germ agglutinin (Triticum aestivum), Alexa647-labelled; assay: Alexa647-WGA lectin binding to printed small molecules – biochemical, small-molecule microarray, 635/667 nm fluorescence, artefact control for SMM control-protein annotation, profiling panel (AID 1140); conditions: WGA-A647 binding, 635 nm fluorescence, higher = more signal;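 also: score merges 667 nm feature emission with signal to noise over triplicate slides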
[20] = target: Luciferin 4-monooxygenase (Photinus pyralis) (UniProt P08659); assay: inhibition of purified Photinus pyralis luciferase – biochemical, luminescence, purified enzyme, 2006 set, primary screen (AID 1141); conditions: purified firefly luciferase, SteadyGlo luminescence, 30 min; higher = more signal, called active from +8 up or from −8 down;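 also: cell-free assay with purified firefly luciferase at 100 ng per well in PBS; test concentration not given here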
Luciferin 4-monooxygenase (Photinus pyralis), sequence (P08659 whole entry, looked up): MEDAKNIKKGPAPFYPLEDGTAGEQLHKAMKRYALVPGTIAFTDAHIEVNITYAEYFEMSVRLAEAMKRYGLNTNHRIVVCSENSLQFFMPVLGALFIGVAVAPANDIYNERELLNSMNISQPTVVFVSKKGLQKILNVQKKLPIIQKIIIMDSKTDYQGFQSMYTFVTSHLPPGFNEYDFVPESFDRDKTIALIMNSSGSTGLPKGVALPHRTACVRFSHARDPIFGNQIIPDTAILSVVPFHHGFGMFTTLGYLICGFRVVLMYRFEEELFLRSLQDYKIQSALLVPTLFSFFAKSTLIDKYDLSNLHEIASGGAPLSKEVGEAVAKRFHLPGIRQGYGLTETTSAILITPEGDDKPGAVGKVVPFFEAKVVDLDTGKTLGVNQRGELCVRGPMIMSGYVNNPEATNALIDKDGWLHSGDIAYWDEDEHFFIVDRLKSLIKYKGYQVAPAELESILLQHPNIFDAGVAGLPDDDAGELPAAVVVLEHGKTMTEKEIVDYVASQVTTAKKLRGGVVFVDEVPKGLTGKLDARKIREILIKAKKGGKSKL

Follistatin (Homo sapiens), sequence (P19883 whole entry, looked up): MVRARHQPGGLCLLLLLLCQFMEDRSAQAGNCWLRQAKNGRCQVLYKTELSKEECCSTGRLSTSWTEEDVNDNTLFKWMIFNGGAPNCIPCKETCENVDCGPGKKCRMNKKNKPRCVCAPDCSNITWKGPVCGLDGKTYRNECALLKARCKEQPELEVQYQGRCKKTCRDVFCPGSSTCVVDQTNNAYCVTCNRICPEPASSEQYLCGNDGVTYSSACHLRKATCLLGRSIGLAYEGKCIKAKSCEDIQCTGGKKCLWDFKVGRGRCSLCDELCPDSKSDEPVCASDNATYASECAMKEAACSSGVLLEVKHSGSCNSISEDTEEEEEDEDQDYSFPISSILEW
Concanavalin-A (Canavalia ensiformis), sequence (P02866 whole entry, looked up): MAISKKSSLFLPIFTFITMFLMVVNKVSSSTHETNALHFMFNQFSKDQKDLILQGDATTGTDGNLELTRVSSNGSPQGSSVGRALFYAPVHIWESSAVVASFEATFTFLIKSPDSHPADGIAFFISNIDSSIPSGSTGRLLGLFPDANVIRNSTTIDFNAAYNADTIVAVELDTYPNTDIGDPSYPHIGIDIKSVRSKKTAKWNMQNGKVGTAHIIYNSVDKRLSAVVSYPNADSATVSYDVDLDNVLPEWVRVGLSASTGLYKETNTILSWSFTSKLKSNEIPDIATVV
Focal adhesion kinase 1 (Homo sapiens), sequence (Q05397 whole entry, looked up): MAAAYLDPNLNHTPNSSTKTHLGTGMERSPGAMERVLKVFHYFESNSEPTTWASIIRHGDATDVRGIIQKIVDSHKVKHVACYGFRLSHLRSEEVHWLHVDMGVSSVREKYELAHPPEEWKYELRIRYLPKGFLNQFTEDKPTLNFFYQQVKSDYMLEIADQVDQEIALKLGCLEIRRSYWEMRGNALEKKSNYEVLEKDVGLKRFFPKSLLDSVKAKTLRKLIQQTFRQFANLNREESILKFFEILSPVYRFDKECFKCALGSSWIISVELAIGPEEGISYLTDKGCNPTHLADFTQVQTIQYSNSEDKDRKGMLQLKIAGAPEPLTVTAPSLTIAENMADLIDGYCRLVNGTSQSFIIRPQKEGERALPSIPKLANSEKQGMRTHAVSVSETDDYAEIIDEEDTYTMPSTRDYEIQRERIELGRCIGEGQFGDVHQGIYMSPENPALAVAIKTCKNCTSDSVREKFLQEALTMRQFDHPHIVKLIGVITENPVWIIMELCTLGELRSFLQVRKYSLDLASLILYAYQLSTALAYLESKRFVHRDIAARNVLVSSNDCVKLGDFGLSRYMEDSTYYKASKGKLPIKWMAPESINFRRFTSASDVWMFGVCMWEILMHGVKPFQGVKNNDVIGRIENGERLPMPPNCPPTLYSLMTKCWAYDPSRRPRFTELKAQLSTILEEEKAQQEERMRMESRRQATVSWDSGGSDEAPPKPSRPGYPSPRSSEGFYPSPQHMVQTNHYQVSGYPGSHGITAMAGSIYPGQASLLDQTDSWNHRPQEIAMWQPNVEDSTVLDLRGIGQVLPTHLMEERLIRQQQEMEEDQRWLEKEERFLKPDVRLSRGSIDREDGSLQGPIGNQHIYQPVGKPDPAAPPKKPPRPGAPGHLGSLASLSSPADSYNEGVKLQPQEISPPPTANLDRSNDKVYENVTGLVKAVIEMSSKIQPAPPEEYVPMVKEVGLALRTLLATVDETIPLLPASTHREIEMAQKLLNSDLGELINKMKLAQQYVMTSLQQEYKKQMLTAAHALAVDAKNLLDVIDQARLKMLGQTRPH
Fibroblast growth factor 2 (Homo sapiens), sequence (P09038 whole entry, looked up): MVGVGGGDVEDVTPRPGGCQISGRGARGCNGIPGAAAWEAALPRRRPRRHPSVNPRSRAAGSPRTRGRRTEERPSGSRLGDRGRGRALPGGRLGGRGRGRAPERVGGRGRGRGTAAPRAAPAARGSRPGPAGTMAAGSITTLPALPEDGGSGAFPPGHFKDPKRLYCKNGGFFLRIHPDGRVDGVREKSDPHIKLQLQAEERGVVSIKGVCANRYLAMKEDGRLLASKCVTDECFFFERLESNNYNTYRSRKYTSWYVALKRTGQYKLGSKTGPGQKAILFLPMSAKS
Albumin (Bos taurus), sequence (P02769 whole entry, looked up): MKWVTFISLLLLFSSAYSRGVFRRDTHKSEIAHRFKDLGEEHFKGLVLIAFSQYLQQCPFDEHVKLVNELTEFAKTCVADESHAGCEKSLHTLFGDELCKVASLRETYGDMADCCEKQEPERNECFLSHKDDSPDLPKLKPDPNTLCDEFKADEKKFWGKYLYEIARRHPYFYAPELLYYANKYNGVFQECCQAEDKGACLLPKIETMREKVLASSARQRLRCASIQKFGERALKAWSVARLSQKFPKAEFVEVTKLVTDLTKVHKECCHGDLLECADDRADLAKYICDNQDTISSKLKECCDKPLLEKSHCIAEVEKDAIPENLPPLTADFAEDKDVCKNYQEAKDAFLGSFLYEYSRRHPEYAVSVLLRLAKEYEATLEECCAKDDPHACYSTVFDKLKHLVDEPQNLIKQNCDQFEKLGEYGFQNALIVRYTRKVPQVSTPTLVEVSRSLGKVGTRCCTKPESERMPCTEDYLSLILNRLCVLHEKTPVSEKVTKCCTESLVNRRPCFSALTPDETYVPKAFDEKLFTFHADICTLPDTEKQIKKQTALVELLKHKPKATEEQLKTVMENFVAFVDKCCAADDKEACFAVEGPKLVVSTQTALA

Structure (SMILES) | composite z-score [1] | composite Z-score [2] | composite z-score [3] | composite z-score [4] | composite z-score [5] | composite z-score [6] | composite z-score [7] | composite z-score [8] | composite z-score [9] | composite z-score [10] | composite z-score [11] | composite z-score [12] | composite z-score [13] | composite z-score [14] | composite z-score [15] | composite z-score [16] | z-score [17] | composite z-score [18] | composite z-score [19] | z-score [20]
O=C1C2C=CC(C(O)c3c(F)cccc3Cl)N(Nc3ccccc3F)C2C(=O)N1c1ccccc1 (stereo not given) | 0.913 | -0.145 (inactive) | 0.185 | -0.0216 | 0.691 | 1.67 | 0.497 | 1.21 | -0.534 | 0.972 | 0.236 | 1.23 | 0.631 | 0.926 | 1.09 | 0.793 | 0.353 | -0.199 | 0.702 | -0.059 (inactive)
CCOc1ccc(N2C(=O)CSC2c2cccc([N+](=O)[O-])c2)cc1 (stereo not given) | 0.954 | 0.625 (inactive) | 0.133 | -0.14 | 0.36 | 1.63 | 0.181 | 0.829 | 0.428 | 0.789 | 0.798 | 0.636 | 0.65 | 0.71 | 0.0936 | 0.176 | 0.56 | -0.157 | 1.09 | 0.8 (inactive)
CCCC=C(CCC)[C@@H](NC(=O)OCC(C)C)c1ccccc1 | 0.923 | -0.254 (inactive) | 1.03 | -0.0141 | 0.611 | 1.6 | -0.182 | 1.31 | -1.42 | 1.1 | 0.665 | 1.15 | 0.172 | 0.471 | 0.978 | 0.16 | -0.138 | 0.822 | 0.126 | 0.936 (inactive)
C=C(CCCC)/C(=C/C[C@H](OC(=O)c1ccncc1)c1ccc(OCCO)cc1)c1cc(C(=O)OC)ccc1OC | -0.0215 | 0.219 (inactive) | 0.167 | -0.14 | 0.644 | 0.774 | 0.354 | 0.59 | -0.257 | 0.363 | 1.07 | 1.18 | 0.525 | 0.438 | -0.0021 | 0.0508 | 0.313 | 0.394 | 0.704 | -0.723 (inactive)
COC(=O)[C@@]1(CCC(=O)OC(C)(C)C)N=C(c2ccc(OCCCO)cc2)O[C@H]1c1ccccc1 | -0.735 | 0.21 (inactive) | -0.0716 | 0.0464 | 0.687 | 2.16 | 0.637 | -0.297 | 0.0741 | 0.57 | 0.467 | 0.896 | 0.517 | 0.554 | 0.693 | 0.989 | -0.4 | -0.85 | 0.492 | -5.22 (inactive)
COCCCNC(=O)[C@@]1(Cc2ccccc2)N=C(c2ccc(OCCCO)cc2)O[C@H]1c1ccccc1CN=[N+]=[N-] | 0.884 | 0.294 (inactive) | 0.217 | 0.253 | 0.752 | 2.78 | 0.982 | 1.32 | -1.1 | 1.12 | 2.82 | 1.17 | 0.944 | 0.913 | 1.3 | 0.122 | 1.99 | 0.872 | 1.18 | -0.781 (inactive)
CC(C)(C)OC(=O)CC[C@]1(C(N)=O)N=C(c2ccc(OCCCO)cc2)O[C@H]1c1ccccc1 | 0.963 | 0.0933 (inactive) | 0.405 | 0.133 | 0.848 | 3.21 | 0.834 | 1.25 | -1.34 | 0.32 | 2.07 | 1.2 | 0.35 | 0.407 | 0.839 | 0.29 | 1.04 | -0.388 | 1.48 | -0.47 (inactive)
CCOC(=O)C[C@H]1[C@H](OC(=O)c2ccc(-c3ccccc3)cc2)[C@@H](NC(=O)c2ccccc2)c2cc(OCCCO)ccc2N1C(=O)Cc1ccc(OC)cc1 | 0.372 | -0.316 (inactive) | -0.0077 | -0.0664 | -0.0275 | 0.368 | 0.311 | -0.254 | -0.399 | -0.769 | -0.913 | -0.509 | -0.355 | -0.264 | -0.434 | 0.1 | 1.45 | -0.336 | -0.126 | -0.938 (inactive)
COc1ccc(C(O)C2C=CC3C(=O)N(C)C(=O)C3N2NC(=O)OC(C)(C)C)c2ccccc12 (stereo not given) | 1.02 | -0.128 (inactive) | 0.424 | 0.0315 | 0.745 | 2.98 | 0.404 | 1.3 | -0.345 | 1.11 | 1.62 | 1.28 | 0.685 | 0.988 | 0.832 | -0.161 | -0.771 | -0.33 | 1.31 | -0.9 (inactive)
C=C(CCCC)C(=O)CC[C@@H](OC(C)=O)c1ccc(CO)o1 | -0.855 | -0.666 (inactive) | -0.0581 | -0.108 | 0.645 | 0.423 | -0.0353 | 0.628 | 0.869 | 0.0313 | 0.184 | -0.261 | -0.437 | 0.513 | 1.36 | 1.8 | -0.683 | 1.64 | 0.201 | -1.3 (inactive)
O=C1C2C=CC(C(O)COCc3ccccc3)N(Nc3ccc([N+](=O)[O-])cc3)C2C(=O)N1c1ccccc1 (stereo not given) | 0.734 | 0.845 (inactive) | 0.271 | 0.0449 | 0.766 | 2.9 | 0.143 | 1.31 | 0.412 | 0.519 | 1.55 | 1.25 | 1.19 | 0.983 | 1.13 | 0.119 | -0.738 | 0.638 | 0.955 | 1.54 (inactive)
